Reference: PubChem BioAssay
Activity calls are given as the source filed them. Unless noted, how the calls were made is not given here.

Tests used:
[1] = tested on: XIP peptide (Xip251-270) binding; test: small-molecule binders of XIP peptide, primary screen, biochemical, small-molecule microarray, fluorescence 635/667 nm, 0.1 µg/mL protein (AID 1182); conditions: fluorescent protein binding, 635 nm, higher = more signal, called active from +8 up or from −8 down
XIP peptide (Xip251-270) = test: small-molecule binders of XIP peptide, primary screen, biochemical, small-molecule microarray, fluorescence 635/667 nm, 0.5 µg/mL protein (AID 1183); conditions: small-molecule microarray binding, fluorescence 635 nm; higher = more signal
[2] = Plasmodium falciparum growth inhibition, primary screen, strain 3D7, DAPI fluorescence, 100 nL (AID 1184);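 further: parasites grown inside human red blood cells in medium with human serum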; conditions: P. falciparum 3D7 growth, 3 d, higher = more signal
[3] = target: Homeobox protein Hox-A13 (Mus musculus) (UniProt Q62424); test: inhibitors of HoxA13-DNA binding, primary screen, biochemical, fluorescence polarization, labeled oligonucleotide (AID 1185); conditions: 15 min, higher = more signal, called active from +8 up or from −8 down
[4] = inhibitors of hydroxyurea-induced Chk1 phosphorylation, primary screen, imaging, HeLa, phospho-Chk1 antibody, percent positive cells (AID 1186); conditions: hydroxyurea-induced phospho-Chk1 immunofluorescence imaging, higher = more signal
[5] = inhibitors of hydroxyurea-induced Chk1 phosphorylation, primary screen, imaging, HeLa, phospho-Chk1 nuclear intensity (AID 1187); conditions: hydroxyurea-induced phospho-Chk1 immunofluorescence imaging, higher = more signal

Chain of Homeobox protein Hox-A13 (Mus musculus) (Q62424 whole entry, looked up): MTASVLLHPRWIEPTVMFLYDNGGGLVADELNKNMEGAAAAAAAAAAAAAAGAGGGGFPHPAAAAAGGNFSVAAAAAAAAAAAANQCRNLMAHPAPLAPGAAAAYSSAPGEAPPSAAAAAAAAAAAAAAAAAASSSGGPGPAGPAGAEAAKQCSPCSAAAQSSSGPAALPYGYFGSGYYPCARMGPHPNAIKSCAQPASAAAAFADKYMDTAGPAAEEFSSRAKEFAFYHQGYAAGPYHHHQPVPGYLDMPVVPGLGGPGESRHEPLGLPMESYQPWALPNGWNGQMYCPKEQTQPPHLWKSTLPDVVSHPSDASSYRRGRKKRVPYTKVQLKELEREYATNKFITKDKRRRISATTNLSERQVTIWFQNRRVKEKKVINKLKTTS

COCCn1c(C(=O)N2CCCC2)cc2c1C[C@H]1CN(C(=O)c3ccccc3)[C@@](Cc3ccc(OC)cc3)(C(=O)OC)[C@@H]21
composite z-score [1]: 0.541 (inactive)
composite z-score (XIP peptide (Xip251-270)): 0.603
z-score [2]: -1.55
z-score [3]: -4.97 (inactive)
z-score [4]: -0.598 (inactive)
z-score [5]: -0.634 (inactive)

COc1ccc(CCNC(=O)[C@@]2(C)c3ccccc3C(=O)N(Cc3ccccc3)[C@H]2c2ccc(CO)cc2)cc1
composite z-score [1]: 1.12 (inactive)
composite z-score (XIP peptide (Xip251-270)): 0.859
z-score [2]: -1.93
z-score [3]: -4.95 (inactive)
z-score [4]: -0.281 (inactive)
z-score [5]: -0.173 (inactive)

C=C(C(=O)CC[C@@H](OC(C)=O)c1ccc(OCCO)cc1)C(C)C
composite z-score [1]: 0.564 (inactive)
composite z-score (XIP peptide (Xip251-270)): 0.101
z-score [2]: -1.42
z-score [3]: -3.67 (inactive)
z-score [4]: 0.598 (inactive)
z-score [5]: 0.147 (inactive)

CO[C@H]1O[C@H](CO)[C@@H](OC(=O)Nc2ccc(C(F)(F)F)cc2)[C@H](OC(=O)Nc2ccccc2)[C@@H]1OC(=O)Nc1ccccc1
composite z-score [1]: 0.384 (inactive)
composite z-score (XIP peptide (Xip251-270)): 0.62
z-score [2]: -0.0799
z-score [3]: -5.23 (inactive)
z-score [4]: 0.666 (inactive)
z-score [5]: 0.389 (inactive)

CC(c1ccccc1)C(O)C1C=CC2C(=O)N(c3ccccc3)C(=O)C2N1Nc1ccccc1F (stereo unspecified)
composite z-score [1]: -0.093 (inactive)
composite z-score (XIP peptide (Xip251-270)): 0.583
z-score [2]: -0.436
z-score [3]: -1.51 (inactive)
z-score [4]: -0.123 (inactive)
z-score [5]: 0.104 (inactive)

COc1ccc(C#Cc2ccc3c(c2)[C@]2(C(=O)N3)[C@H](C(=O)N3CCc4cc(OC)c(OC)cc4C3)[C@H]3C(=O)O[C@H](c4ccccc4)[C@H](c4ccccc4)N3[C@@H]2c2ccc(OCCO)cc2)cc1
composite z-score [1]: 0.53 (inactive)
composite z-score (XIP peptide (Xip251-270)): 0.598
z-score [2]: -1.36
z-score [3]: -2.71 (inactive)
z-score [4]: -0.122 (inactive)
z-score [5]: 2.93 (inactive)

CCOC(=O)C1=CC[C@@H](c2ccccc2)N(S(=O)(=O)c2ccc(C)cc2)[C@H]1c1ccc(C#N)cc1
composite z-score [1]: 0.432 (inactive)
composite z-score (XIP peptide (Xip251-270)): 0.728
z-score [2]: -1.95
z-score [3]: 0.426 (inactive)
z-score [4]: 0.972 (inactive)
z-score [5]: 0.136 (inactive)

Cc1c(NC(=O)/C(C#N)=C/C=C/c2ccccc2)c(=O)n(-c2ccccc2)n1C
composite z-score [1]: -0.3 (inactive)
composite z-score (XIP peptide (Xip251-270)): 0.559
z-score [2]: -0.582
z-score [3]: -1.5 (inactive)
z-score [4]: 0.062 (inactive)
z-score [5]: 0.214 (inactive)

O=C1OCC=C[C@H]2OC34C=CCN(Cc5ccccc5)C(=O)[C@H]3N(CCCO)C(=O)[C@@H]4[C@@H]12 (stereo partly specified)
composite z-score [1]: 1.09 (inactive)
composite z-score (XIP peptide (Xip251-270)): 0.212
z-score [2]: -1.89
z-score [3]: -4.31 (inactive)
z-score [4]: -1.44 (inactive)
z-score [5]: -0.938 (inactive)

C=CC[C@@]1(C(N)=O)N=C(c2ccc(OCCCO)cc2)O[C@@H]1c1ccccc1N=[N+]=[N-]
composite z-score [1]: 0.868 (inactive)
composite z-score (XIP peptide (Xip251-270)): 0.231
z-score [2]: -1.73
z-score [3]: -6.09 (inactive)
z-score [4]: -0.0626 (inactive)
z-score [5]: 0.0164 (inactive)

C=CCN1C(=O)[C@]2(Cc3ccccc31)N=C(c1ccc(OCCCO)cc1)O[C@@H]2c1ccccc1
composite z-score [1]: 0.526 (inactive)
composite z-score (XIP peptide (Xip251-270)): 0.791
z-score [2]: -2.07
z-score [3]: -4.97 (inactive)
z-score [4]: -0.149 (inactive)
z-score [5]: 0.0449 (inactive)

COc1ccc(C#Cc2ccc3c(c2)[C@]2(C(=O)N3)[C@H](c3ccc(OCCO)cc3)N3[C@H](c4ccccc4)[C@H](c4ccccc4)OC(=O)[C@H]3[C@@H]2C(=O)Nc2nc3ccccc3s2)cc1
composite z-score [1]: 0.353 (inactive)
composite z-score (XIP peptide (Xip251-270)): 0.522
z-score [2]: -1.3
z-score [3]: 3.34 (inactive)
z-score [4]: 0.141 (inactive)
z-score [5]: 0.315 (inactive)

O=C1C2C=CC(C(O)c3ccccn3)N(Nc3ccccc3F)C2C(=O)N1c1ccccc1 (stereo unspecified)
composite z-score [1]: -0.035 (inactive)
composite z-score (XIP peptide (Xip251-270)): 0.796
z-score [2]: -0.0664
z-score [3]: -2.54 (inactive)
z-score [4]: -0.0045 (inactive)
z-score [5]: -0.176 (inactive)

O=C(CS)NCCCCCNC(=O)[C@H]1C[C@H]2C(=O)N[C@@H](Cc3ccccc3)C(=O)N2[C@H]1c1cccc(OCCO)c1
composite z-score [1]: 0.296 (inactive)
composite z-score (XIP peptide (Xip251-270)): 0.812
z-score [2]: 0.0332
z-score [3]: -2.76 (inactive)
z-score [4]: 0.0034 (inactive)
z-score [5]: 0.483 (inactive)

O=C1O[C@H](c2ccccc2)[C@H](c2ccccc2)N2[C@H]1[C@@H](C(=O)NC[C@H](O)c1ccccc1)[C@]1(C(=O)Nc3ccc(C#CC4=CCCCC4)cc31)[C@H]2c1ccc(O)cc1
composite z-score [1]: 0.447 (inactive)
composite z-score (XIP peptide (Xip251-270)): 0.766
z-score [2]: -1.53
z-score [3]: 0.685 (inactive)
z-score [4]: 0.577 (inactive)
z-score [5]: 1.25 (inactive)

CC(C)(C)OC(=O)CC[C@@]1(C(=O)NCC(O)CO)N=C(c2ccc(OCCCO)cc2)O[C@@H]1c1ccccc1 (stereo partly specified)
composite z-score [1]: 0.826 (inactive)
composite z-score (XIP peptide (Xip251-270)): 0.942
z-score [2]: 0.649
z-score [3]: -4.48 (inactive)
z-score [4]: 0.184 (inactive)
z-score [5]: -0.14 (inactive)

C=C(CCCC)/C(=C/C[C@H](OC(C)=O)c1ccc(CO)o1)c1cc(C(=O)OC)ccc1OC
composite z-score [1]: 0.485 (inactive)
composite z-score (XIP peptide (Xip251-270)): 0.73
z-score [2]: -1.52
z-score [3]: -4.44 (inactive)
z-score [4]: -0.92 (inactive)
z-score [5]: -0.469 (inactive)

COC(=O)C(CC#Cc1ccc2c(c1)[C@]1(C(=O)N2)[C@H](C(=O)N2CCCCCCC2)[C@H]2C(=O)O[C@H](c3ccccc3)[C@H](c3ccccc3)N2[C@@H]1c1ccccc1OCCO)C(=O)OC
composite z-score [1]: 8 (inactive)
composite z-score (XIP peptide (Xip251-270)): 1.04
z-score [2]: -2.21
z-score [3]: 1.03 (inactive)
z-score [4]: 0.0041 (inactive)
z-score [5]: 0.0484 (inactive)

C=CCC(OC(C)=O)[C@@H]1[C@@H](N(Cc2ccc(-c3ccccc3)cc2)C(=O)c2ccc(C)cc2)c2cc(OCCCO)ccc2N1C(=O)c1ccc2ccccc2n1 (stereo partly specified)
composite z-score [1]: -0.218 (inactive)
composite z-score (XIP peptide (Xip251-270)): -0.876
z-score [2]: -0.62
z-score [3]: -1.29 (inactive)
z-score [4]: -0.641 (inactive)
z-score [5]: -0.346 (inactive)

COCCOC(=O)N1C(=O)[C@@]2(c3cc(C#CCCO)ccc31)[C@H](C(=O)NC[C@H](O)c1ccccc1)[C@H]1C(=O)O[C@H](c3ccccc3)[C@H](c3ccccc3)N1[C@@H]2c1ccc(OCCO)cc1
composite z-score [1]: -0.0001 (inactive)
composite z-score (XIP peptide (Xip251-270)): 0.577
z-score [2]: -1.99
z-score [3]: -1.64 (inactive)
z-score [4]: 0.0945 (inactive)
z-score [5]: 0.298 (inactive)

CCOC(=O)C[C@H]1[C@H](OC(=O)c2ccccc2-c2ccccc2)[C@@H](NC(=O)c2ccc(-c3ccccc3)cc2)c2cc(OCCCO)ccc2N1C(=O)c1ccccc1
composite z-score [1]: 0.788 (inactive)
composite z-score (XIP peptide (Xip251-270)): 0.79
z-score [2]: -1.43
z-score [3]: -1.95 (inactive)
z-score [4]: -0.189 (inactive)
z-score [5]: 0.151 (inactive)

Cc1ccc(C(C)CC(O)C2C=CC3C(=O)NC(=O)C3N2Nc2ccccn2)o1 (stereo unspecified)
composite z-score [1]: 0.673 (inactive)
composite z-score (XIP peptide (Xip251-270)): 0.881
z-score [2]: 0.281
z-score [3]: -2.14 (inactive)
z-score [4]: 0.333 (inactive)
z-score [5]: 0.0304 (inactive)

O=[N+]([O-])c1ccc(C[n+]2ccc(CCCO)cc2)o1
composite z-score [1]: 0.46 (inactive)
composite z-score (XIP peptide (Xip251-270)): 0.968
z-score [2]: -1.28
z-score [3]: -2.88 (inactive)
z-score [4]: -0.0644 (inactive)
z-score [5]: 0.492 (inactive)

CN1C(=O)C2C=CC(C(O)c3ccc(Br)cc3)N(Nc3ccccc3)C2C1=O (stereo unspecified)
composite z-score [1]: -0.115 (inactive)
composite z-score (XIP peptide (Xip251-270)): 0.0244
z-score [2]: 0.672
z-score [3]: -1.23 (inactive)
z-score [4]: 0.247 (inactive)
z-score [5]: -0.122 (inactive)

C=C(CCCC)C(=O)CC[C@@H](OC(=O)c1ccccc1-c1ccccc1C(=O)O)c1ccc(CO)o1
composite z-score [1]: 0.412 (inactive)
composite z-score (XIP peptide (Xip251-270)): 0.432
z-score [2]: 1.61
z-score [3]: -5.58 (inactive)
z-score [4]: 0.629 (inactive)
z-score [5]: 0.717 (inactive)

COCCOC(=O)N1C(=O)[C@@]2(c3cc(C#CC4=CCCCC4)ccc31)[C@H](C(=O)N1CCN(c3ncccn3)CC1)[C@H]1C(=O)O[C@H](c3ccccc3)[C@H](c3ccccc3)N1[C@@H]2c1ccc(OCCO)cc1
composite z-score [1]: 0.499 (inactive)
composite z-score (XIP peptide (Xip251-270)): 0.463
z-score [2]: -2.08
z-score [3]: 1.96 (inactive)
z-score [4]: 0.0924 (inactive)
z-score [5]: 0.501 (inactive)

CCCC[C@H]1C[C@@H]1[C@@H]1N(P(=O)(c2ccccc2)c2ccccc2)[C@](CO)(c2ccccc2)CC12CC2
composite z-score [1]: -0.131 (inactive)
composite z-score (XIP peptide (Xip251-270)): 0.518
z-score [2]: 0.791
z-score [3]: -2.7 (inactive)
z-score [4]: 0.335 (inactive)
z-score [5]: 0.514 (inactive)

C=C(/C(=C/C[C@@H](OC(=O)c1ccncc1)c1ccc(CO)o1)c1cc(C(=O)OC)ccc1OC)C(C)C
composite z-score [1]: 0.18 (inactive)
composite z-score (XIP peptide (Xip251-270)): 0.813
z-score [2]: -1.01
z-score [3]: -4.08 (inactive)
z-score [4]: -0.471 (inactive)
z-score [5]: 0.811 (inactive)

CCCCC(=C=CC[C@H](O)c1ccccc1OCCO)C[C@H](O)c1cc(Cl)cc(Cl)c1O
composite z-score [1]: 0.776 (inactive)
composite z-score (XIP peptide (Xip251-270)): 0.832
z-score [2]: -1.09
z-score [3]: -4.23 (inactive)
z-score [4]: 0.0899 (inactive)
z-score [5]: 1.23 (inactive)

COCCOC(=O)N1C(=O)[C@@]2(c3cc(C#CCC(C(=O)OC)C(=O)OC)ccc31)[C@H](c1ccc(OCCO)cc1)N1[C@H](c3ccccc3)[C@H](c3ccccc3)OC(=O)[C@H]1[C@@H]2C(=O)NC[C@H](O)c1ccccc1
composite z-score [1]: 0.234 (inactive)
composite z-score (XIP peptide (Xip251-270)): 0.851
z-score [2]: -2.16
z-score [3]: 0.738 (inactive)
z-score [4]: -0.411 (inactive)
z-score [5]: -0.397 (inactive)

O=C1OCCC=C[C@H]2OC34C=CCN(CCN5CCOCC5)C(=O)[C@H]3N(CCO)C(=O)[C@@H]4C12 (stereo partly specified)
composite z-score [1]: 0.134 (inactive)
composite z-score (XIP peptide (Xip251-270)): 0.0053
z-score [2]: 0.0863
z-score [3]: -5.81 (inactive)
z-score [4]: -0.492 (inactive)
z-score [5]: -0.757 (inactive)
